Measured values taken from PubChem BioAssay.
Activity calls are given as the source filed them.

Tests used:
[1] = tested on: Plasmodium falciparum Sir2 (PF13_0152, Sir2A); assay: pfSir2 binders on small-molecule microarrays, primary screen, biochemical, small-molecule microarray, 635 nm fluorescence (AID 1098); conditions: small-molecule microarray binding, fluorescence 635 nm; higher = more signal;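 also: score merges spot fluorescence intensity with its signal-to-noise ratio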
[2] = small-molecule microarray binders of probe aDKK1, primary screen, biochemical, biotinylated probe, 635/667 nm fluorescence (AID 1099); conditions: higher = more signal;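 also: score merges 667nm spot fluorescence with signal to noise across triplicate slides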
[3] = small-molecule microarray binders of probe aCHRDL2, primary screen, biochemical, biotinylated probe, 635/667 nm fluorescence (AID 1100); conditions: higher = more signal
[4] = splicing luciferase reporter signal modulators, primary screen, spliceosome inhibition project, cell-based, HEK293, splice +/- reporter (AID 1101); conditions: luminescence, 24 h, higher = more signal, called active from +8 up or from −8 down;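 also: HEK293 cells carrying a splicing-competent luciferase reporter gene; test concentration not given here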
[5] = molecular target: Fibroblast growth factor 10 (Homo sapiens) (UniProt O15520); assay: FGF10 binders on small-molecule microarrays, primary screen, biochemical, small-molecule microarray, 635 nm fluorescence (AID 1102); conditions: FGF10 binding, fluorescence 635 nm, higher = more signal
Sequence of Fibroblast growth factor 10 (Homo sapiens) (O15520 whole entry, looked up): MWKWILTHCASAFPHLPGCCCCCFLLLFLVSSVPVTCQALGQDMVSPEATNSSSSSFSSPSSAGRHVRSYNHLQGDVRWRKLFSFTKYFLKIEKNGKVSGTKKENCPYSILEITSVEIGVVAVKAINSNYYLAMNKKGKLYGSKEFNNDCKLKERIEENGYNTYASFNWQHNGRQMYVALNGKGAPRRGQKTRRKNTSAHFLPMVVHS

[6] = tested on: glycogen synthase kinase-3 (GSK3A per assay name; protocol says GSK3B); assay: GSK3 binders on small-molecule microarrays, primary screen, biochemical, small-molecule microarray, 635 nm fluorescence, GSK3A (AID 1103); conditions: small-molecule microarray binding, fluorescence 635 nm; higher = more signal; also: the record names both GSK3A and GSK3B
[7] = molecular target: Epidermal growth factor receptor (Homo sapiens) (UniProt P00533); assay: EGFR binders on small-molecule microarrays, primary screen, biochemical, small-molecule microarray, 635 nm fluorescence (AID 1104); conditions: EGFR binding, higher = more signal;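 also: score merges 667 nm emission intensity with spot signal to noise over triplicate slides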
Sequence of Epidermal growth factor receptor (Homo sapiens) (P00533 whole entry, looked up): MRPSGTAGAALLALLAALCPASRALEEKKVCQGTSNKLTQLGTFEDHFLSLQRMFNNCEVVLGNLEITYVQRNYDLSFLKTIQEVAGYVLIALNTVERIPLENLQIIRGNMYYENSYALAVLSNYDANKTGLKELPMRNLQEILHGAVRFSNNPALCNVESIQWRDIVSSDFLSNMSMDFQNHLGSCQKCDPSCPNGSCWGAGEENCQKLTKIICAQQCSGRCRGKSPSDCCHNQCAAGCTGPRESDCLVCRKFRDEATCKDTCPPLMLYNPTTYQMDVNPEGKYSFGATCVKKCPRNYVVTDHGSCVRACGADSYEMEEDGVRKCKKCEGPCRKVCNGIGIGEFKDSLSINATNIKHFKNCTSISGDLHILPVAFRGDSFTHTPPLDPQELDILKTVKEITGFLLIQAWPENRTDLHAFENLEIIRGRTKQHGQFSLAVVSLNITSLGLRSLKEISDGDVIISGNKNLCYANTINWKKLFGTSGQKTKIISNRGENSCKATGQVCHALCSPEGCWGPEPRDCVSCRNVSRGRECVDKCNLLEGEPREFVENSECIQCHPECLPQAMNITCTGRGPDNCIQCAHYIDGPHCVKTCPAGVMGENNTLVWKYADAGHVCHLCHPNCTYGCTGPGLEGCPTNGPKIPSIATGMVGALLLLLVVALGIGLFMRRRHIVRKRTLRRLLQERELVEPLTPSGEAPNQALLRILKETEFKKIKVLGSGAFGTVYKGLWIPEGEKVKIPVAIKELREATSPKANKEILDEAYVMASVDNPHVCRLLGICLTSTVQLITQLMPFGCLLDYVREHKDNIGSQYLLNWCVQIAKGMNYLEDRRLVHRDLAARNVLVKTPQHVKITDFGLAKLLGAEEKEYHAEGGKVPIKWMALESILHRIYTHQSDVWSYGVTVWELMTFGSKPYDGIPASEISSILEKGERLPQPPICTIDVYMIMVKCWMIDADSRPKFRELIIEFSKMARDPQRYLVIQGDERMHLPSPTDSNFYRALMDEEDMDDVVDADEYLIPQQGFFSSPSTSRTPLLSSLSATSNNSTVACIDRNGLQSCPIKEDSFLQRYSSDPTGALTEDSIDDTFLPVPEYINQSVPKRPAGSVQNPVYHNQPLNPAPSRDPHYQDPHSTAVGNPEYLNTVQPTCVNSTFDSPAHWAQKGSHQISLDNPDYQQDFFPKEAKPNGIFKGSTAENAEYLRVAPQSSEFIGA

[8] = molecular target: Follistatin-related protein 3 (Homo sapiens) (UniProt O95633); assay: FSTL3 binders on small-molecule microarrays, primary screen, biochemical, small-molecule microarray, 635 nm fluorescence (AID 1105); conditions: FSTL3 binding, higher = more signal;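 also: score merges emission near 667 nm and signal to noise per printed spot across three slides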
Sequence of Follistatin-related protein 3 (Homo sapiens) (O95633 whole entry, looked up): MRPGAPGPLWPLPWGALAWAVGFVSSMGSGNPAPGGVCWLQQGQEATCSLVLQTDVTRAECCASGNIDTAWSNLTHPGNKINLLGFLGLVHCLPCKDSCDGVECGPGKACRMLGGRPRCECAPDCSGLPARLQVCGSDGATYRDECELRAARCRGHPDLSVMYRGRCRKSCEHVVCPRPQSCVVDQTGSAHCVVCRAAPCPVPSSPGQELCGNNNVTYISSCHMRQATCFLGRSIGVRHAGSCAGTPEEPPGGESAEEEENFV

[9] = molecular target: Dickkopf-related protein 1 (Homo sapiens) (UniProt O94907); assay: DKK1 binders on small-molecule microarrays, primary screen, biochemical, small-molecule microarray, 635 nm fluorescence scan (AID 1106); conditions: DKK1 binding, higher = more signal;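 also: score merges emission near 667 nm with signal to noise over three replicate slides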
Sequence of Dickkopf-related protein 1 (Homo sapiens) (O94907 whole entry, looked up): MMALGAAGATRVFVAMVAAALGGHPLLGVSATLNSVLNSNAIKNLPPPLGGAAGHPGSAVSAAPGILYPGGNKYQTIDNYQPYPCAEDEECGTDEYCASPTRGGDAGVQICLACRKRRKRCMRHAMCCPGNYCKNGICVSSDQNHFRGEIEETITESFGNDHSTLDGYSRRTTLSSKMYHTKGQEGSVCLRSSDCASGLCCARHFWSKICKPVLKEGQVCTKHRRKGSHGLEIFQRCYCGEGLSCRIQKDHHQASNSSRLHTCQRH

[10] = tested on: Inhibin beta A chain (activin A); assay: INHBA (activin A) binders on microarrays, primary screen, biochemical, small-molecule microarray, 635 nm fluorescence scan (AID 1107); conditions: small-molecule microarray binding, higher = more signal;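 also: mouse activin A protein probed at 4.33 µg/mL on printed slides; score merges bound-protein fluorescence near 667 nm with spot signal-to-noise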
[11] = tested on: Human papillomavirus type 1a protein E7 (residues 44-93); assay: HPV1a E7 fragment binders on microarrays, primary screen, biochemical, small-molecule microarray, residues 44-93, 635 nm fluorescence (AID 1108); conditions: small-molecule microarray binding, fluorescence 635 nm; higher = more signal;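 also: E7 fragment applied at 1 µg/mL in TBST for 1 h at 4 C; score combines spot fluorescence with its signal to noise ratio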
[12] = modulators of HCV replicon luciferase signal, primary screen, HCV replication inhibitor project, Huh7 cells, luciferase reporter (AID 1109); conditions: 48 h, higher = more signal;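 also: huh7 hepatoma cells harbouring a luciferase neomycin HCV replicon reporter; luciferase luminescence as measure of HCV replicon replication; test concentration not given here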
[13] = molecular target: Left-right determination factor 2 (Homo sapiens) (UniProt O00292); assay: LEFTY2 binders on small-molecule microarrays, primary screen, biochemical, small-molecule microarray, 635 nm fluorescence scan (AID 1110); conditions: LEFTY2 binding, higher = more signal
Sequence of Left-right determination factor 2 (Homo sapiens) (O00292 whole entry, looked up): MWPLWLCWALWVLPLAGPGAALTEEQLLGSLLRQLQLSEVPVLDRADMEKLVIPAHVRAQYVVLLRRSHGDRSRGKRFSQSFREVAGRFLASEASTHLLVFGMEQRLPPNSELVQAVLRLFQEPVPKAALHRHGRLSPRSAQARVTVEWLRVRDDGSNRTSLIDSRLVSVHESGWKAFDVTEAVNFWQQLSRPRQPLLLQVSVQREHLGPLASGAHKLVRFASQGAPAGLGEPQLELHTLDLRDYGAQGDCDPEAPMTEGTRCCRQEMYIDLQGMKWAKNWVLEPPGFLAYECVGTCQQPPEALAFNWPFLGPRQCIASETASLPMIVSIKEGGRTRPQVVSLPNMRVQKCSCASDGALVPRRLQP

[14] = molecular target: Calmodulin-1 (Homo sapiens) (UniProt P0DP23); assay: CALM1 binders on microarrays, EGTA buffer, profiling panel, biochemical, small-molecule microarray, Cy5-labelled CALM1 (AID 1111); conditions: Cy5-CALM1 binding fluorescence, higher = more signal;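 also: labelled calmodulin applied in Tris saline Tween buffer holding calcium plus EGTA and DTT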
[15] = molecular target: Calmodulin-1 (Homo sapiens) (UniProt P0DP23); assay: calcium-bound CALM1 binders on microarrays, profiling panel, artefact control for SMM control-protein annotation, biochemical, small-molecule microarray, Cy5-labelled CALM1, plus calcium (AID 1112); conditions: Cy5-CALM1 binding fluorescence, higher = more signal;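 also: score merges spot fluorescence with signal to noise from triplicate slides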
[16] = small-molecule microarray binders of probe aWnt5a, primary screen, biochemical, biotinylated probe, 635/667 nm fluorescence (AID 1113); conditions: higher = more signal;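 also: score merges 667 nm fluorescence intensity with signal-to-noise per printed feature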
[17] = small-molecule microarray binders of probe aShh, primary screen, biochemical, biotinylated probe, 635/667 nm fluorescence (AID 1114); conditions: higher = more signal;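 also: probe is biotin-labelled aShh protein from a stem cell growth factor screen; measures binding of labelled protein to compounds printed on the slide; score merges feature fluorescence at 667 nm with signal-to-noise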
[18] = small-molecule microarray binders of probe aNog, primary screen, biochemical, biotinylated probe, 635/667 nm fluorescence (AID 1115); conditions: higher = more signal;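 also: probe is biotinylated aNog protein used at 0.15 µg/mL for 1 h at 4 C; z-score combines 667 nm fluorescence of each spot with its signal to noise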
[19] = molecular target: Torsin-1A-interacting protein 1 (Homo sapiens) (UniProt Q5JTV8); assay: LAP1 binders from COS7 cell lysate, primary screen, small-molecule microarray, 635/667 nm fluorescence (AID 1116); conditions: COS7-hLAP1 lysate binding, 635 nm fluorescence, higher = more signal
Sequence of Torsin-1A-interacting protein 1 (Homo sapiens) (Q5JTV8 whole entry, looked up): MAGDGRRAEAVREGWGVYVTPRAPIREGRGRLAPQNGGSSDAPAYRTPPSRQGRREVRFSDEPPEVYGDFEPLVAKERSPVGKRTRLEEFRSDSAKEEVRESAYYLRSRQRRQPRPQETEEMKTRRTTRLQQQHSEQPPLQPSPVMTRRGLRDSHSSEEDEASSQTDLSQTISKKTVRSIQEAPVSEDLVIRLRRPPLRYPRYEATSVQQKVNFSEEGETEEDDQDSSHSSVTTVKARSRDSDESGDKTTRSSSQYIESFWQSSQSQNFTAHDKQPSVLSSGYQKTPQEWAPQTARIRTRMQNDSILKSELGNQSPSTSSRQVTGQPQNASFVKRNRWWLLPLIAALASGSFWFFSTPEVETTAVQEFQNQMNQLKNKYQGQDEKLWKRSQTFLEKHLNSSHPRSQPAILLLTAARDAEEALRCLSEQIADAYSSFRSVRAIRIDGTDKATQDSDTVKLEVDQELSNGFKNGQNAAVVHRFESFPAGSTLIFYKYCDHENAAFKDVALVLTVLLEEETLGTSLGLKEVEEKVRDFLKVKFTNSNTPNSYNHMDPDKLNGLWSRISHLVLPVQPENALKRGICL

[20] = molecular target: Alpha-bungarotoxin (Bungarus multicinctus) (UniProt P60615); assay: alpha-bungarotoxin binders on microarray, profiling panel, artefact control for SMM control protein annotation, biochemical, small-molecule microarray, Alexa647 label, 635/667 nm fluorescence (AID 1117); conditions: alpha-BTX-A647 binding fluorescence, higher = more signal
Sequence of Alpha-bungarotoxin (Bungarus multicinctus) (P60615 whole entry, looked up): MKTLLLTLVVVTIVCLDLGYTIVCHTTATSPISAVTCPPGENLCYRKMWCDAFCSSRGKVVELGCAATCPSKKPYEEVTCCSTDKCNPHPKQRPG

| Compound | composite z-score [1] | composite z-score [2] | composite z-score [3] | z-score [4] | composite z-score [5] | composite z-score [6] | composite z-score [7] | composite z-score [8] | composite z-score [9] | composite z-score [10] | composite z-score [11] | z-score [12] | composite z-score [13] | composite z-score [14] | composite z-score [15] | composite z-score [16] | composite z-score [17] | composite z-score [18] | composite z-score [19] | composite z-score [20] |
| --- | --- | --- | --- | --- | --- | --- | --- | --- | --- | --- | --- | --- | --- | --- | --- | --- | --- | --- | --- | --- |
| O=C1O[C@@H](c2ccccc2)[C@@H](c2ccccc2)N2[C@@H](c3ccc(OCCO)cc3)[C@]3(C(=O)Nc4ccc(C#CCCO)cc43)[C@@H](C(=O)NC[C@H](O)c3ccccc3)[C@H]12 | 1.51 | 0.312 | 0.333 | -0.6 (inactive) | 0.84 | 0.905 | 0.94 | 0.956 | 0.687 | 0.73 | 1.4 | -1.25 | 0.25 | 0.604 | 0.174 | 0.119 | 0.493 | -0.398 | 1.09 | 1.24 |
| [N-]=[N+]=Nc1ccccc1C[C@]1(C(=O)NCC(O)CO)N=C(c2ccc(OCCCO)cc2)O[C@H]1c1ccccc1 (stereo not given in full) | 0.848 | 0.603 | 0.965 | -0.29 (inactive) | 0.786 | 0.544 | -0.704 | -0.107 | -0.735 | 0.537 | 1.45 | -0.962 | -1.32 | 1.89 | 0.496 | -0.0924 | -0.0709 | -0.492 | 0.954 | 0.903 |
| O=C1N(CCS(=O)(=O)c2ccccc2)c2ccccc2[C@@H]2OC(c3ccc(OCCCO)cc3)=N[C@]12Cc1ccccc1 | 1.49 | 0.0733 | 0.393 | -0.917 (inactive) | 0.379 | 1.28 | 0.542 | 1.29 | 0.432 | 0.995 | 1.34 | -1.94 | 0.248 | 0.835 | -0.387 | -0.124 | -0.24 | -0.12 | 0.309 | 1.32 |
| CCOC(=O)C1=CCC(c2ccc(F)cc2)N(S(=O)(=O)c2ccc(C)cc2)C1 (stereo not given) | 0.12 | 0.582 | 0.291 | 0.0136 (inactive) | -0.0564 | 0.265 | 0.192 | 0.249 | 0.127 | 1.01 | 0.683 | -1.81 | 0.105 | 0.0017 | 0.0535 | -0.184 | -0.167 | -0.494 | 0.612 | 0.25 |
| COCCCNC(=O)[C@@H]1c2ccccc2C(=O)N(Cc2ccccc2)[C@H]1c1ccc(CO)cc1 | 0.698 | 0.698 | 0.655 | -0.403 (inactive) | 0.223 | 0.437 | 0.851 | 0.197 | 0.549 | 0.353 | 0.364 | -0.719 | 0.221 | -0.448 | 0.004 | 0.0215 | 0.131 | -0.69 | 1.32 | -0.222 |
| CCOc1ccc(N2C(=O)CSC2c2cccc([N+](=O)[O-])c2)cc1 (stereo not given) | 0.891 | -0.117 | -0.0935 | -0.105 (inactive) | 0.344 | 0.0863 | 0.354 | 0.241 | 0.168 | -0.0762 | 1.35 | -0.343 | 0.216 | 0.847 | 0.615 | -0.0383 | 0.0796 | -0.194 | 0.143 | 1.5 |
| [N-]=[N+]=Nc1ccccc1[C@H]1OC(c2ccc(OCCCO)cc2)=N[C@@]1(CCS(=O)(=O)c1ccccc1)C(=O)NCc1ccccc1 | 0.91 | 0.812 | 0.988 | -0.431 (inactive) | 1.18 | 1.32 | 0.258 | 1.14 | 0.584 | 1.05 | 1.46 | -0.242 | 0.565 | 0.937 | 0.338 | 0.153 | 0.0723 | -0.487 | 1.06 | 0.785 |
| COc1cc(CO)cc(I)c1O[C@H]1C=C(C(=O)NCCO)C[C@@H](N(C(=O)c2cc3ccccc3oc2=O)C2CCCCCC2)[C@@H]1O | 1.09 | -0.28 | -0.302 | -1.33 (inactive) | 0.968 | -0.314 | 0.338 | 0.348 | 0.306 | -0.0101 | -0.914 | -0.469 | -0.0138 | -0.23 | -0.769 | -0.096 | -0.349 | -0.267 | 0.155 | -0.29 |
| COc1ccc([Si](C)(C)[C@H]2[C@H](CCn3cc([C@H](O)c4ccccc4)nn3)O[C@@]3(C(=O)N(C)c4ccccc43)[C@@H]2C)cc1 | 1.17 | -0.0149 | 0.376 | 1.11 (inactive) | -0.133 | -0.621 | -0.55 | -0.165 | -0.529 | 0.209 | -0.455 | -2.37 | -0.759 | 0.418 | 0.947 | -0.119 | -0.0793 | -0.266 | -0.773 | -0.909 |
| CC(CO)N1C(=O)[C@@H]2C3C(=O)OCCC/C=C\[C@H]3OC23C=CCN(CCN2CCOCC2)C(=O)[C@@H]13 (stereo not given in full) | 0.238 | -0.412 | -0.48 | -0.669 (inactive) | 0.516 | 0.494 | -0.493 | 0.124 | 0.281 | 0.693 | -0.201 | -0.77 | -0.0109 | -0.514 | -1.01 | -0.152 | 0.0048 | -0.272 | -0.116 | 0.0654 |
| CC(C)OC(=O)C=C1C[C@@H](c2cccc(Cl)c2)O[C@@H](c2cccc(Cl)c2)O1 | 1.31 | 0.471 | 1.11 | 1.35 (inactive) | 0.31 | 0.651 | -1.18 | -0.901 | -1.42 | 1.24 | 0.597 | -0.825 | -0.869 | 1.39 | 1.05 | -0.0735 | -0.0035 | -0.43 | 1.58 | 0.381 |
